# Experiments:
# [1] = molecular target: Calcium/calmodulin-dependent protein kinase type 1 (Homo sapiens) (UniProt Q14012); conditions: at 1 µM
# [2] = molecular target: Calcium/calmodulin-dependent protein kinase type 1 (Homo sapiens) (UniProt Q14012); conditions: at 10 µM
# [3] = molecular target: Calcium/calmodulin-dependent protein kinase type II subunit beta (Homo sapiens) (UniProt Q13554); conditions: at 1 µM
# [4] = molecular target: Calcium/calmodulin-dependent protein kinase type II subunit beta (Homo sapiens) (UniProt Q13554); conditions: at 10 µM
# [5] = molecular target: Calcium/calmodulin-dependent protein kinase type II subunit delta (Homo sapiens) (UniProt Q13557); conditions: at 1 µM
# Chain of Calcium/calmodulin-dependent protein kinase type II subunit delta (Homo sapiens) (Q13557 whole entry): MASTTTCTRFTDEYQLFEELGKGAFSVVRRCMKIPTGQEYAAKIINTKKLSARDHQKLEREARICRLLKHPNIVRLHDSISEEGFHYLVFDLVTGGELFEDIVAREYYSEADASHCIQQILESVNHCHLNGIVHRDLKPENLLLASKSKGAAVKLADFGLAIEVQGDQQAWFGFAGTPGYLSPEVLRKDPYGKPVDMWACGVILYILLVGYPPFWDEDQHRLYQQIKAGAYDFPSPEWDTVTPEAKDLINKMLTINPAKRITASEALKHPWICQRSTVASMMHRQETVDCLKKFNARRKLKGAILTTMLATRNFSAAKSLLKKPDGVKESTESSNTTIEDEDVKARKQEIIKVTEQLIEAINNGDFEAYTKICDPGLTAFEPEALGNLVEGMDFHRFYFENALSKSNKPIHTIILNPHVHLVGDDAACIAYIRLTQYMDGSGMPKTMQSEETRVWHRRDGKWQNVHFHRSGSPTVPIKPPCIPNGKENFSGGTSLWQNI
# [6] = molecular target: Calcium/calmodulin-dependent protein kinase type II subunit delta (Homo sapiens) (UniProt Q13557); conditions: at 10 µM
# [7] = molecular target: T1, Calcium/calmodulin-dependent protein kinase type IV (Homo sapiens) (UniProt Q16566); conditions: at 1 µM
# T1 sequence (whole entry): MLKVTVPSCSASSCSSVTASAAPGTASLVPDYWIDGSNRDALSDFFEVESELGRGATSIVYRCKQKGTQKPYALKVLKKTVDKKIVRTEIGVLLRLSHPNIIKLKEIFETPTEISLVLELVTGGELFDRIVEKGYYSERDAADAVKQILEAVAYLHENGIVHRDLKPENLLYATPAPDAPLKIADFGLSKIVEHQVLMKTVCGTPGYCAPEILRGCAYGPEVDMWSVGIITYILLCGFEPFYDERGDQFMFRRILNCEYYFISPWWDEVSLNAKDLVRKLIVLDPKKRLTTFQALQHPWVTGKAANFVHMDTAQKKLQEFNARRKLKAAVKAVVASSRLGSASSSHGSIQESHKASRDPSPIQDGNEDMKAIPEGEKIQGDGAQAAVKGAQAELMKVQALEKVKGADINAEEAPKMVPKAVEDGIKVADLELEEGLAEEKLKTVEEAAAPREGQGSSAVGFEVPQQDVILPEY
# [8] = molecular target: T1, Calcium/calmodulin-dependent protein kinase type IV (Homo sapiens); conditions: at 10 µM
# [9] = molecular target: Death-associated protein kinase 1 (Homo sapiens) (UniProt P53355); conditions: at 10 µM
# Chain of Death-associated protein kinase 1 (Homo sapiens) (P53355 whole entry, looked up): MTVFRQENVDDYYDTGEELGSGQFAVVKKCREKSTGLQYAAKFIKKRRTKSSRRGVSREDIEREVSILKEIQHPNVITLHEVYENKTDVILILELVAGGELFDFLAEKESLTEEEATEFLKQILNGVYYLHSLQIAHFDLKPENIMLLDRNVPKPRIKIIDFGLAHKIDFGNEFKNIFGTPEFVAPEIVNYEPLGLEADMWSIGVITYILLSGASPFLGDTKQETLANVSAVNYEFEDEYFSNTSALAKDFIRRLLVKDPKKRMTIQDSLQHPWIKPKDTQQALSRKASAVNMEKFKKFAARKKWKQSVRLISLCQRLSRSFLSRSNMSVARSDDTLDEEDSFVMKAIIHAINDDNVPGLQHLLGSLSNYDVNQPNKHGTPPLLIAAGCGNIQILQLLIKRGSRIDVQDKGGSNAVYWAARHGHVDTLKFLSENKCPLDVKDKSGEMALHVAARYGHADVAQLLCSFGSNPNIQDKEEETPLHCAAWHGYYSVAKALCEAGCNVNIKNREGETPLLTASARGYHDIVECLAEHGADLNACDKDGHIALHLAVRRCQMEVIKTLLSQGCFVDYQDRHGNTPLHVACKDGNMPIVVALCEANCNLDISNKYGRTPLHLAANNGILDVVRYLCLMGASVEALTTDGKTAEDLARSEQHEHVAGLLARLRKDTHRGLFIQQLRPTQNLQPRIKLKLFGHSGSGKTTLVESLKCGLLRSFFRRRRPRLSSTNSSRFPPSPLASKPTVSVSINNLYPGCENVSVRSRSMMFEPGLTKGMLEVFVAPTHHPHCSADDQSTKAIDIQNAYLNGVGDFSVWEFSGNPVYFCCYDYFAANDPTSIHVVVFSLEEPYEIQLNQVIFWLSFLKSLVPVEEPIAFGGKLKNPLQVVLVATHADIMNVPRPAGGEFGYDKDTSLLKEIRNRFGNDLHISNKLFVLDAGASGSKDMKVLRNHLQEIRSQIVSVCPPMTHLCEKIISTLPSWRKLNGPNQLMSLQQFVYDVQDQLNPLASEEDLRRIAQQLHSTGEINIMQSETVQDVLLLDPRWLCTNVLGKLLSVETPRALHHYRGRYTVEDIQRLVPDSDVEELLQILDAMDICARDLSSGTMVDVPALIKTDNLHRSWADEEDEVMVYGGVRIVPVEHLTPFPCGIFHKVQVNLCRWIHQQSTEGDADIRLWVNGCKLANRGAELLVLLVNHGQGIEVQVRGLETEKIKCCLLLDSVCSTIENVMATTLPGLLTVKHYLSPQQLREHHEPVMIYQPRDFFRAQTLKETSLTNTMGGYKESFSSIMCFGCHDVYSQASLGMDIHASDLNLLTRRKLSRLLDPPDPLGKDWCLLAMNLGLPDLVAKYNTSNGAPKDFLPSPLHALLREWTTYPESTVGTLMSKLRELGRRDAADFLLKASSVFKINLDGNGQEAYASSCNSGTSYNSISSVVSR
# [10] = molecular target: Death-associated protein kinase 2 (Homo sapiens) (UniProt Q9UIK4); conditions: at 1 µM
# Chain of Death-associated protein kinase 2 (Homo sapiens) (Q9UIK4 whole entry, looked up): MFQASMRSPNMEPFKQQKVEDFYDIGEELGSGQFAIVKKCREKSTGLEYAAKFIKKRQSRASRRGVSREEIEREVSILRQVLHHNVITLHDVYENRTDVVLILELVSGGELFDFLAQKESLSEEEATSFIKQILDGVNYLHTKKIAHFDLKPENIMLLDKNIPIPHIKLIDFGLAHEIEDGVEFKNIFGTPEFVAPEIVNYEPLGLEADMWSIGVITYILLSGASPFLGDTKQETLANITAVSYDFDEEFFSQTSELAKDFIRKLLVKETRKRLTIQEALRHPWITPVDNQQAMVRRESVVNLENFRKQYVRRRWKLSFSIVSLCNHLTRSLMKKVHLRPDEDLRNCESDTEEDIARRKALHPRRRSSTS
# [11] = molecular target: Death-associated protein kinase 2 (Homo sapiens) (UniProt Q9UIK4); conditions: at 10 µM
# [12] = molecular target: T2, Serine/threonine-protein kinase DCLK2 (Homo sapiens) (UniProt Q8N568); conditions: at 1 µM
# T2 sequence (whole entry): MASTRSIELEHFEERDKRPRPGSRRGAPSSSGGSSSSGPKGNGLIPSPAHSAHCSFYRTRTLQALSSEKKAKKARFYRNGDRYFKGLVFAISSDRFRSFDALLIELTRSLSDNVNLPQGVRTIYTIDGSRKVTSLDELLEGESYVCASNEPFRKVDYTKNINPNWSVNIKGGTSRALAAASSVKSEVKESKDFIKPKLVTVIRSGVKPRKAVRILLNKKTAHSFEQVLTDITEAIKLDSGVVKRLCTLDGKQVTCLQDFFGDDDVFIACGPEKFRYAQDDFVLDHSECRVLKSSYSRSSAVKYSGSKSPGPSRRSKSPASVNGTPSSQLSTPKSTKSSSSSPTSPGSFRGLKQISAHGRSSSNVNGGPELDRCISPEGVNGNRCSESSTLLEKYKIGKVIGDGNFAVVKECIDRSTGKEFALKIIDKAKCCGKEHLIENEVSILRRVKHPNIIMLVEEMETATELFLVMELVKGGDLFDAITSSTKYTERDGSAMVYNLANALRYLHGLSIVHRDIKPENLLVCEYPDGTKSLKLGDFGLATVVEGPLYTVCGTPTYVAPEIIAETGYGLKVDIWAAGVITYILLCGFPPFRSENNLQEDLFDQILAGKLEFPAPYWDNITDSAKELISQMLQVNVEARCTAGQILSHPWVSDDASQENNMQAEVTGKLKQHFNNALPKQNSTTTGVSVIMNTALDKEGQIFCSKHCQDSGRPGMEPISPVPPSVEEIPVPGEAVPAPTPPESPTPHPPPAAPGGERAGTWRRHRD
# [13] = molecular target: T2, Serine/threonine-protein kinase DCLK2 (Homo sapiens); conditions: at 10 µM
# [14] = molecular target: T3, Discoidin domain-containing receptor 2 (Homo sapiens) (UniProt Q16832); conditions: at 1 µM
# T3 sequence (whole entry): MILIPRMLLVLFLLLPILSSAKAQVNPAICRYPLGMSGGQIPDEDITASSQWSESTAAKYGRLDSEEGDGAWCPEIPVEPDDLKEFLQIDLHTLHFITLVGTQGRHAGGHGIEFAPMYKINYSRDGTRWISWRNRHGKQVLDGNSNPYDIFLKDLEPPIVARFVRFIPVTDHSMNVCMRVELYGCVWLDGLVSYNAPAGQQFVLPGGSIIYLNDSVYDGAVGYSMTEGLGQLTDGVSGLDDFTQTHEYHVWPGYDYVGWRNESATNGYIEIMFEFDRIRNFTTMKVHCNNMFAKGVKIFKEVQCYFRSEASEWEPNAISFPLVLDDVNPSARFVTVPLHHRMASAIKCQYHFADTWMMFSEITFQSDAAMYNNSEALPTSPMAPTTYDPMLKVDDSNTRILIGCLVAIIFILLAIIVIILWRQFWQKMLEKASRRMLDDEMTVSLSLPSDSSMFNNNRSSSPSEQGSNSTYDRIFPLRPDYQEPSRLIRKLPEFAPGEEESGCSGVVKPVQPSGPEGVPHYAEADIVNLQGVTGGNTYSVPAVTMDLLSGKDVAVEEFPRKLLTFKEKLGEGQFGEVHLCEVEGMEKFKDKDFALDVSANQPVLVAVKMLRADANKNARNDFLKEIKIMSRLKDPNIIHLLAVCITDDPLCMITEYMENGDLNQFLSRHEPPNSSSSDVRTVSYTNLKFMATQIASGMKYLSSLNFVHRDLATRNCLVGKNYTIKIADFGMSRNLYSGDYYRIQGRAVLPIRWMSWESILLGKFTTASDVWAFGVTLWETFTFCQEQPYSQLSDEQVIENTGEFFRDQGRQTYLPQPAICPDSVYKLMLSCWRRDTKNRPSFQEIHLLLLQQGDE
# [15] = molecular target: T3, Discoidin domain-containing receptor 2 (Homo sapiens); conditions: at 10 µM
# [16] = molecular target: T4, Myotonin-protein kinase (Homo sapiens) (UniProt Q09013); conditions: at 10 µM
# T4 sequence (whole entry): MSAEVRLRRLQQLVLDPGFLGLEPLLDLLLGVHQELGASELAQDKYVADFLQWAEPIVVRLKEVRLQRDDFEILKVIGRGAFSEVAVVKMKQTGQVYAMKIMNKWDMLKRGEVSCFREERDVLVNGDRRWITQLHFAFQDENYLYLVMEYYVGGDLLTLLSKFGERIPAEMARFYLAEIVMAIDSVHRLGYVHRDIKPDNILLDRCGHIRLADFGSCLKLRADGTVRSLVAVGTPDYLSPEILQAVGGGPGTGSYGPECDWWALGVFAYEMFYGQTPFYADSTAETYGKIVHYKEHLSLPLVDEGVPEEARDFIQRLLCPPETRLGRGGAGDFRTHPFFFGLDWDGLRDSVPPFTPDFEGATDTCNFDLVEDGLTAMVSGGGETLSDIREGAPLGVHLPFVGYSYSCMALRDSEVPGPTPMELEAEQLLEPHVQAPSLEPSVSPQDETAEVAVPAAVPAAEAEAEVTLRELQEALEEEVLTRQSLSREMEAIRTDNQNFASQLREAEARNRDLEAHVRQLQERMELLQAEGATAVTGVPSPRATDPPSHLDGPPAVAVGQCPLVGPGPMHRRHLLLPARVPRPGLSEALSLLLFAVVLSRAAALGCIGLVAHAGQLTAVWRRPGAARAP
# [17] = molecular target: Calcium/calmodulin-dependent protein kinase type II subunit gamma (Homo sapiens) (UniProt Q13555); conditions: at 1 µM
# Chain of Calcium/calmodulin-dependent protein kinase type II subunit gamma (Homo sapiens) (Q13555 whole entry): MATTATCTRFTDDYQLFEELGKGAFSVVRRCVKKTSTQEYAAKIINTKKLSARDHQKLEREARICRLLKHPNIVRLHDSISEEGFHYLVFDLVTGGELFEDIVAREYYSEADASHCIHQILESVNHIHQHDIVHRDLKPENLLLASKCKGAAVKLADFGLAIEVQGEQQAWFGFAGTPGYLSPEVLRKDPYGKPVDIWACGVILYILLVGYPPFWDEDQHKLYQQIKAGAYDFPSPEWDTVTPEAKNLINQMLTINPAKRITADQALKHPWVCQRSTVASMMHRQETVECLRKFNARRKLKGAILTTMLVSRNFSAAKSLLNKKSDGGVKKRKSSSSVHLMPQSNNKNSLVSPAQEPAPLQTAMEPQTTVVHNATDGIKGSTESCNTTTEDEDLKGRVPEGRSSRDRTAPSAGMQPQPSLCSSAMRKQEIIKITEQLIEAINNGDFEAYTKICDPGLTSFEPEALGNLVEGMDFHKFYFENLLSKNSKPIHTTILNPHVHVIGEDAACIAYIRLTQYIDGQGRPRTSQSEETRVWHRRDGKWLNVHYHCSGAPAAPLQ
# [18] = molecular target: Calcium/calmodulin-dependent protein kinase type II subunit gamma (Homo sapiens) (UniProt Q13555); conditions: at 10 µM
# [19] = molecular target: T4, Myotonin-protein kinase (Homo sapiens); conditions: at 1 µM
# [20] = molecular target: T5, Serine/threonine-protein kinase 17A (Homo sapiens) (UniProt Q9UEE5); conditions: at 1 µM
# T5 sequence (whole entry): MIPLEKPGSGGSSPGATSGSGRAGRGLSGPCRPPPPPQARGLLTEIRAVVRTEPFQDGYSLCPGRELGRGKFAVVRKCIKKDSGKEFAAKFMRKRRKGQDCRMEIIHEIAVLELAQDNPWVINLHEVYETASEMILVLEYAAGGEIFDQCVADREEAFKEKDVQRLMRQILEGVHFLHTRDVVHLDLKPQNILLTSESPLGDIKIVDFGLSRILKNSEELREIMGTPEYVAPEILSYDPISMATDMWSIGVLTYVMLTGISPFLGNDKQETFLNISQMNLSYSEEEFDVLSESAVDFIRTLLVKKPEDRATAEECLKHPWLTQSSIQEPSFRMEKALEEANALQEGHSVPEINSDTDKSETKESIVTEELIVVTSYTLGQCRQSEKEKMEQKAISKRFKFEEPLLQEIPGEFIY
# Chain of Calcium/calmodulin-dependent protein kinase type II subunit beta (Homo sapiens) (Q13554 whole entry): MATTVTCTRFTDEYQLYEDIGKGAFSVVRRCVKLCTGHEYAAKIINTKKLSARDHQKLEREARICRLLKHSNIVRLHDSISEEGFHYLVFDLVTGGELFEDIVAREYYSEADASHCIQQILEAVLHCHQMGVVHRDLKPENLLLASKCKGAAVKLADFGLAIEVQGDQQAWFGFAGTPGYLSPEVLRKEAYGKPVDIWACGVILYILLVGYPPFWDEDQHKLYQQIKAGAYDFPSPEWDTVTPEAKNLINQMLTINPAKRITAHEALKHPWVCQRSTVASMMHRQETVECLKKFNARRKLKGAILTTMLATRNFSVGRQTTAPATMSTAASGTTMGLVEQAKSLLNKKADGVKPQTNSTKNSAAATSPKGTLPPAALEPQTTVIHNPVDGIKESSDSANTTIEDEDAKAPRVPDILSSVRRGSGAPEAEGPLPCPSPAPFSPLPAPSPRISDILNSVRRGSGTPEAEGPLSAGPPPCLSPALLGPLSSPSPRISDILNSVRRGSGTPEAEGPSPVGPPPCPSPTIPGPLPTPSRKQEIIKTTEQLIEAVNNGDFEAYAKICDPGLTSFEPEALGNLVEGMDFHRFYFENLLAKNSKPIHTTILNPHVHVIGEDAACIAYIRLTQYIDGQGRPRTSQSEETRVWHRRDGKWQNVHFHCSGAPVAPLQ
# Chain of Calcium/calmodulin-dependent protein kinase type 1 (Homo sapiens) (Q14012 whole entry, looked up): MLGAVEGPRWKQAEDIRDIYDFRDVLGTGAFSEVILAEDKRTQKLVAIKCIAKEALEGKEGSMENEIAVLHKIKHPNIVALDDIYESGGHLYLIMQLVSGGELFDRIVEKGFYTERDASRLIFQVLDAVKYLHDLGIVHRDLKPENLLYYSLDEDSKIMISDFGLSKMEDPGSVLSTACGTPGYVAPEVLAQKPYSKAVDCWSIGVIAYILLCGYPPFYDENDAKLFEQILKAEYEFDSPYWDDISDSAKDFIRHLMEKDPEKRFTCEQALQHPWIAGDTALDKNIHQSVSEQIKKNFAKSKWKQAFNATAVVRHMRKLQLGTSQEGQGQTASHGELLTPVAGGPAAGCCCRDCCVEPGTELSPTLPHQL
SMILES,residual activity [1] [%],residual activity [2] [%],residual activity [3] [%],residual activity [4] [%],residual activity [5] [%],residual activity [6] [%],residual activity [7] [%],residual activity [8] [%],residual activity [9] [%],residual activity [10] [%],residual activity [11] [%],residual activity [12] [%],residual activity [13] [%],residual activity [14] [%],residual activity [15] [%],residual activity [16] [%],residual activity [17] [%],residual activity [18] [%],residual activity [19] [%],residual activity [20] [%]
Cn1sc(=O)n(Cc2ccccc2)c1=O,75,67,92,83,98,90,73,51,80,97,99,100,90,78,90,81,–,–,–,–
COc1ccc2c(c1)c(C1=C(c3c[nH]c4ccccc34)C(=O)NC1=O)cn2CCCN(C)C,96,45,80,28,42,8,105,61,76,71,32,54,55,111,–,104,62,10,103,–
CCN(CC)CCNC(=O)c1c(C)[nH]c(/C=C2\C(=O)Nc3ccc(Cl)cc32)c1C,51,-2,8,1,3,1,–,–,31,63,16,68,24,–,44,68,3,0,52,3
O=C1Nc2ccc(Cl)cc2/C1=C/c1cc(Cl)c(O)c(Cl)c1,96,63,69,23,69,10,–,–,46,69,28,61,73,–,–,138,62,10,–,71
O=C1Cc2c([nH]c3ccc(Br)cc23)-c2ccccc2N1,94,74,81,57,58,16,–,–,–,–,–,–,–,–,–,83,–,–,97,76
Nc1ncnc2c1c(-c1ccc(Oc3ccccc3)cc1)cn2C1CCCC1,95,29,83,57,98,68,112,85,69,101,–,91,93,105,53,127,–,72,127,110

# Reference: ChEMBL document CHEMBL2218924, “A broad activity screen in support of a chemogenomic map for kinase signalling research and drug discovery” (Biochem J, 2013)
